EP2 modulator – modulators of human EP2 prostaglandin E2 receptor | AID 940 | P43116 | hit rate 0.83% among 260,000 | induction, % at 25 µM | EP2-expressing cells, cAMP HTRF FRET, PGE2 co-stimulation;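 active = compounds whose cAMP rise, as percent of the full-agonist control response, exceeds 60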;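 also: rat C6 glioma line stably carrying human EP2 under a CMV promoter; the protocol text gives 20 µM as final concentration; 100% = response of wells given 1 µM PGE2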
Target sequence (P43116 whole entry, looked up): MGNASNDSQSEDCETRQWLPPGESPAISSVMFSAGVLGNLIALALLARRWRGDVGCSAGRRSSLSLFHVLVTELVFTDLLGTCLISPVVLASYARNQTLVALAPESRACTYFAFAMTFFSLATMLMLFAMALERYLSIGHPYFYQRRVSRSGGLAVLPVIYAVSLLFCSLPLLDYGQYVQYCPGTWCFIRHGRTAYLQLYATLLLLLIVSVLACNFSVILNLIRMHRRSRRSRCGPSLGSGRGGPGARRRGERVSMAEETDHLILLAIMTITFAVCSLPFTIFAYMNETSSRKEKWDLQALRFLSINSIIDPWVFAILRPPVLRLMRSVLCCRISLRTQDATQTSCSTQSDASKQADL
Avidin bead fluor – avidin bead compound fluorescence profile | fluorescence (KMESF) at 10 µM | Avidin beads, compound fluorescence 488/530 nm, flow cytometry; active compounds read high | hit rate 0.38% among 220,000; in the data active = fluorescence above about 47
GSH fluor – compound fluoresces at 488/530 nm on GSH beads; GSH beads flow cytometry, compound fluorescence 488/530 nm; active compounds read high; fluorescence (KMESF) at 10 µM; hit rate 0.25% among 190,000; AID 1776; in the data active = fluorescence above about 89;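 also: glutathione beads carrying GST-tagged Bcl family fusion proteins plus one bare bead set; values are compound well signal with DMSO vehicle wells as background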
EP2 antag – blocks the human prostaglandin E2 receptor EP2. P43116. inhibition, % at 25 µM. hit rate 0.52% among 260,000. C6 glioma cells expressing human EP2, cAMP TR-FRET; cells stimulated with saturating PGE2;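 active = percent inhibition above 40 after rounding to a whole number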;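 also: rat C6 glioma host cells with rolipram phosphodiesterase inhibitor present; the protocol text gives 20 µM as final concentration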
Efa HMGR inh – blocks class II HMG-CoA reductase of Enterococcus faecalis; inhibition, % at 10 µM; hit rate 0.41% among 190,000; purified E. faecalis HMGR, NADPH absorbance 340 nm kinetic; AID 1066;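 active = inhibition above a set limit, the median over all tested compounds plus 3 SD, cut at about 9.5% in these data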;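 also: enzyme runs in reverse so mevalonate oxidation gives rising NADPH absorbance; 0% = complete reaction with DMSO and 100% = background rate lacking mevalonate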
Starred values were filed as active, the others as inactive; x = no result shown. The list is not random: actives were taken first. Their share in the collection is about 2.1%.

SMILES | EP2 modulator | Avidin bead fluor | GSH fluor | EP2 antag | Efa HMGR inh
Cc1cc2c(cc1C)NC(c1ccccc1O)C1=C(CC(C)(C)CC1=O)N2 (stereo unspecified) | -14 | x | x | 12 | x
COc1ccccc1NC(=O)NCCCl | 7 | 92* | 12 | 3 | -1
Cc1cc(C)n(CC(O)CN(c2ccccc2)S(=O)(=O)c2ccccc2)n1 (stereo unspecified) | 2 | 67* | 39 | 4 | -4
COc1ccc(CN2CCc3c(nc(C)[nH]c3=O)C2)c(O)c1 | -5 | x | x | 6 | x
CCOC(=O)c1cc(C(C)=O)n2ccccc12 | 22 | 21 | 10 | 7 | -2
CC(NC(=O)c1cncc(Br)c1)c1ccc(S(N)(=O)=O)cc1 (stereo unspecified) | -9 | 8 | 71 | 4 | 0
O=S(=O)(O)c1ccc(N=Nc2ccc3c(S(=O)(=O)O)cccc3c2O)c2ccccc12 | -9 | x | x | 56* | x
CN1C(=O)c2ccccc2Sc2ccc(NC(=O)NC3CC3)cc21 | -4 | 92* | 20 | 12 | -6
Cc1ccc(NC(=O)CSCc2nc3sc4c(c3c(=O)[nH]2)CCCC4)c(C)c1 | -39 | x | x | 10 | x
O=S(=O)(c1ccc(Cl)cc1)c1snnc1-c1ccccc1 | 45 | 11 | 11 | 13 | 1
O=C1NN(c2ccc(Cl)c(Cl)c2)C(=O)/C1=C/c1cccc(OC(=O)c2cccs2)c1 | -7 | 11 | 51 | 9 | 0
COc1ccc(NC(=O)N(Cc2ccccc2)Cc2nc3ccccc3c(=O)[nH]2)cc1 | -5 | x | x | 11 | x
CN(Cc1ccccc1)C(=O)CC(c1ccccc1)c1cc(Cl)ccc1O (stereo unspecified) | 61* | 21 | 15 | x | -2
Fc1ccccc1-c1nc(-c2ccc(Cl)cc2)no1 | x | x | x | 0 | x
Cc1cc(C)n(-c2cc(C(C)(C)C)nc3c(-c4ccccc4)cnn23)n1 | 0 | 10 | x | 4 | x
CCOC(=O)c1c(NC(=O)CSc2nnc(C)s2)sc2c1CCC(CC)C2 (stereo unspecified) | 45 | 23 | 12 | 7 | 14*
O=S(=O)(Nc1nccs1)c1ccc(Br)cc1 | 14 | 12 | 31 | 4 | -2
O=C1c2ccccc2C(Nc2ccccc2)N1Cc1ccc2c(c1)OCO2 (stereo unspecified) | 72* | 6 | x | 9 | x
O=C1C2C(c3ccccc3)CC=CC2[C@H](c2ccc(C(F)(F)F)cc2)N1Cc1ccccc1 (stereo partly specified) | 12 | 13 | x | 9 | x
Cc1[nH]c2ccccc2c1-c1nc(-c2ccc(Cl)cc2)nnc1-c1ccccc1 | 4 | 16 | 9 | 5 | -4
O=C(Nc1ccncc1)c1ccc(C(=O)Nc2ccncc2)cc1 | -2 | 12 | 8 | 3 | 18*
CCNC(=S)/N=C(/Nc1ccccc1)Nc1nc(C)cc(C)n1 | 70* | 7 | x | 7 | x
O=C(Nc1ccc(Cl)c(C(F)(F)F)c1)NC1CC2CCCC(C1)N2C1CC1 (stereo unspecified) | x | x | x | 41* | x
O=[N+]([O-])c1c(Nc2ccccn2)cc(Cl)c2nonc12 | -88 | 7 | x | 56* | x
Cc1nnc(SCc2nnc(-c3ccccc3)o2)n(N)c1=O | -9 | 8 | 264* | 10 | 2
SMILES | EP2 modulator | Avidin bead fluor | GSH fluor | EP2 antag | Efa HMGR inh
O=C1c2ccsc2SCCN1Cc1ccccc1Cl | 43 | 14 | 35 | 11 | -6
Cn1c(=O)n(CC(=O)NC23CC4CC(CC(C4)C2)C3)c2cccnc21 | 3 | x | x | x | x
CCSc1nc(C)c(C(C)=O)cc1C#N | 31 | 22 | 25 | 7 | -7
Cc1ccc2oc(=O)n(CCCOc3ccccc3C)c2c1 | 32 | 9 | 25 | 17 | -9
CCc1cc2ccccc2nc1SCC(=O)Nc1ccccc1C | 80* | x | x | 19 | x
O=C(C1CCN(S(=O)(=O)c2ccc(F)cc2)CC1)N1CCOCC1 | 5 | 110* | 4 | 4 | -2
O=C(NC(=S)N(CC1CCC1)CC1CCCO1)c1cccc([N+](=O)[O-])c1 (stereo unspecified) | 18 | 10 | 11 | 7 | 14*
O=C1CCCc2ccccc2N1Cc1ccccc1 | 25 | 7 | 14 | 4 | 4
O=C(CSc1nnc(-c2c[nH]c3ccccc23)o1)N1CCCCCC1 | -63 | x | x | 7 | x
CN1CCN(c2ccccc2NC(=O)c2ccc(N3CCCCC3)c([N+](=O)[O-])c2)CC1 | -8 | 9 | 10 | 8 | -3
O=C(NCC(=O)N(CC1CCCO1)C(C(=O)NC1CCCCC1)c1ccc(F)cc1)c1ccco1 (stereo unspecified) | 22 | 175* | 10 | 10 | 3
O=C(Nc1ccc(N2CCCCC2)c(Cl)c1)c1ccc2c(c1)OCCO2 | -111 | 8 | 5 | 7 | -4
N#CC[N+]1(Cc2ccccn2)CCCC1 | 8 | x | x | 42* | x
COC(=O)Cn1c2ccc(OC)cc2c2nc3ccccc3nc21 | 14 | 7 | 65 | 7 | -4
c1ccc(CNC2=NCCC2)nc1 | 12 | 11 | 24 | 6 | 4
CC1Cc2ccccc2N1C(=O)CN1C(=O)COc2ccccc21 (stereo unspecified) | -21 | 38 | 12 | 5 | -2
C[n+]1cc2c3c(ccc2c2ccc4cc5c(cc4c21)OCO5)OCO3 | -38 | x | x | 118* | x
CCOc1ccccc1NC(=O)CSc1nc(C)nc2sc(C)c(C)c12 | 73* | x | x | 5 | x
COCCOC(=O)c1c(C)oc2ccc(OS(C)(=O)=O)cc12 | -14 | 11 | 12 | 5 | -7
Cc1cccc(N2CCN(C(=O)Cn3sc4nc(C)cc(C)c4c3=O)CC2C)c1 (stereo unspecified) | -10 | 3 | 16 | 121* | -9
CCC(=O)NC(Nc1ccccn1)(C(=O)OC)C(F)(F)F (stereo unspecified) | 34 | 5 | 24 | 3 | 4
COc1ccc(NC(=S)N2CCN(CCN3C(=O)c4cccc5cccc(c45)C3=O)CC2)cc1 | -12 | 10 | 14 | 17 | -2
CC(=O)Nc1cccc(OCC(=O)NS(=O)(=O)c2ccc(Cl)cc2)c1 | 24 | 28 | 99* | 8 | -3
Cc1ccc(NC(=O)Cn2sc3nc(C)cc(C)c3c2=O)c(Cl)c1 | -27 | 2 | x | 9 | x
COc1ccc(/C=N/n2c(N)c(S(=O)(=O)c3cccs3)c3nc4ccccc4nc32)cc1OC | 7 | 47* | 16 | 3 | 2
O=C(O)CSc1nc(-c2ccccc2)nc2ccc(F)cc12 | 89* | x | x | 12 | x
COc1ccc(/C=C/C(=O)c2ccc(O)cc2O)cc1 | -22 | x | x | 13 | x
CCOc1ccccc1NC(=O)CSc1nc(C2CC2)nc2sc(C)c(C)c12 | 61* | x | x | 9 | x
CN1CCN(CN2C(=O)[C@H]3[C@H]4C=C[C@@H]([C@@H]3C2=O)[C@H]2[C@@H]3C(=O)N(CN5CCN(C)CC5)C(=O)[C@@H]3[C@@H]42)CC1 | 8 | x | x | 53* | x

Source: PubChem BioAssay
